DT40 TDP1 no CPT = qHTS for Inhibitors of human tyrosyl-DNA phosphodiesterase 1 (TDP1): qHTS in cells in absence of CPT. DT40 Tdp1-/- hTDP1 cells, no CPT, ATP luminescence, 48 h. Potency, µM (titrated, usually from 46.2 µM), for inactives: at the highest dose activity change, negative = growth inhibition, actives largely listed as inhibitors. 420,000 tested, 15% active. AID 686978, 2013; further: potency means the concentration at half of the fitted maximal effect; nearly all actives have a fitted effect of over 55% in size
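Readout: luminescence from CellTiter-Glo after 30 min in the dark at RT. Cells: DT40 Tdp1-/- with stable hTDP1, 400/well. Exposure: compounds alone, ≥48 hr, 37 °C.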
HT1080NT lethal = kills 2HG-producing HT-1080-NT fibrosarcoma cells. Potency, µM (titrated, usually from 46.1 µM), without a hit: at the highest dose activity, negative = less viability, hits mostly cytotoxic. HT-1080-NT fibrosarcoma viability, CellTiter-Glo ATP luminescence, 48 h. 360,000 tested, 1.6% active. AID 686970;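 further: NT is the 2HG producing partner of a matched IDH1 knockdown line; potency means the concentration at half of the fitted maximal effect; 0% = DMSO-treated cells and -100% = media-only wells without cells; nearly all actives have a fitted effect of over 55% in size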
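Fibrosarcoma NT cells, 750 per well in 5% FBS RPMI, were exposed to compound for 48 hours. Viability: CellTiter-Glo luminescence.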
TDP1 cell CPT = growth inhibition of DT40 Tdp1-/-;hTDP1 cells with camptothecin (screen for TDP1 inhibitors); chicken DT40 Tdp1-/-;hTDP1 cells + 20 nM CPT, ATP luminescence, 48 h; 420,000 tested, 12% active; Potency, µM (highest dose often 46.2 µM), inactives show at the highest dose activity change, negative = growth inhibition, usual class: inhibitors; further: potency means the concentration at half of the fitted maximal effect; nearly all actives have a fitted effect of over 55% in size
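Chicken DT40 Tdp1-/- cells complemented with human TDP1, 400 cells/well, exposed to compounds plus 20 nM camptothecin for at least 48 h at 37 C; viability read as ATP content by CellTiter-Glo luminescence.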
IL1B secr inh = inhibitors of inflammasome signaling (IL-1 beta secretion); AID 743279; activity change, % at 57.5 µM; 360,000 tested, 4.7% active; THP-1 LPS/ATP IL-1B secretion, AlphaLISA, 16 h; stronger effect = lower value; in the data active means activity change below about -50%; inconclusive means mostly about -30% to -49%
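THP-1 cells pretreated 1 hr with compounds (up to 57.5 uM final), then stimulated with LPS (250 ng/mL final) plus ATP (1.25 mM final); secreted IL-1B measured by AlphaLISA after 16 hr, decreased signal indicating inhibition.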
HT1080 IDH1KD tx = kills HT-1080 cells with IDH1 knockdown; Potency, µM (top dose mostly 46.1 µM), for the others: top-dose activity, negative = toxicity, most hits filed as cytotoxic; 360,000 tested, 2% active; HT-1080 IDH1 knockdown viability, ATP luminescence, 48 h;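 further: potency means the concentration at half of the fitted maximal effect; 0% = DMSO wells and -100% = cell-free medium wells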
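Using the IDH1-knockdown HT-1080 line run in the same batch and compound series as the NT line, viability after 48 h at 37 °C was determined by CellTiter-Glo luminescence and expressed as % activity.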
* marks the source's active call; other numbers are inactive results; i = inactive; u = inconclusive; x = no result given. Only some compounds are listed: those with a hit (about 19% of all), similar ones and a draw of the others. Unless noted, the call rests on the fitted dose curve; in most records, active means well fitted curve in the direction sought with a large enough effect; inconclusive means small, poorly fitted or top-dose-only effect, or another doubt; inactive means no such curve, though single readings can be large; an effect the other way counts as inactive or inconclusive. Unless noted, on the % scale 0 is the no-effect control and ±100 the full control effect.

SMILES	DT40 TDP1 no CPT	HT1080NT lethal	TDP1 cell CPT	IL1B secr inh	HT1080 IDH1KD tx
CNc1nc(NN)nc(Nc2ccccc2)n1	-29%	-3%	-12%	-26	0%
CCCCOc1cc(C[C@@H]2CNC(=O)N2)ccc1OC	2%	x	0%	x	x
COc1cccc(-n2nnnc2S(C)(=O)=O)c1	2.6µM*	u	2.1µM*	-92*	7.3µM*
CCOc1ccc2cc(C3CC(c4ccco4)=NN3S(C)(=O)=O)c(Cl)nc2c1 (configuration not stated)	u	-1%	u	-60*	-8%
Cc1ccc(CNC(=O)c2c(O)nc3ccccn3c2=O)cc1	29µM*	x	u	x	x
O=C(O)CSc1nc2ccccc2n1Cc1ccccc1	-19%	-1%	-6%	5	-8%
CC(=NNC(=O)Cn1ccc(C(F)(F)F)n1)c1ccc(-n2ccnc2)cc1	u	-1%	-26%	-11	8%
CCOc1cc(C(=O)NC(=S)Nc2cccnc2)cc(OCC)c1OCC	23µM*	-6%	u	-8	8%
CN1C(C(=O)NCc2ccccc2)CC2Cn3c(nc4cc5ccccc5cc43)C21 (configuration not stated)	u	-1%	-29%	39	0%
Fc1ccc(CO/N=C2\CCCc3nonc32)cc1	7%	-10%	-1%	0	-7%
COc1cc(N)c(Cc2nccc3cc(OC)c(OC)cc23)cc1OC	u	-5%	u	18	-10%
CCOC(=O)C1(C)CCN1C(=O)c1ccccc1 (configuration not stated)	-13%	30%	-17%	0	2%
CC(C)(C)c1ccc(OCCCn2ccnc2)cc1	u	-12%	-3%	-68*	-24%
CC(C)(C)C(=O)C1=C(O)C(=O)N(Cc2ccccc2)C1c1ccccc1F (configuration not stated)	-4%	1%	-12%	21	0%
COc1ccccc1CNc1nc(NCc2ccccc2F)c2sccc2n1	4.1µM*	23µM*	2.9µM*	-83*	21µM*
C=CCn1c(SC(C)C(=O)NC2CC2)nnc1-c1ccoc1C (configuration not stated)	-10%	-2%	0%	12	2%
CCn1c2ccccc2c2cc(CN3CCN(S(=O)(=O)Cc4ccccc4)CC3)ccc21	15µM*	-18%	u	34	-11%
COC(=O)c1cc(NC(=O)c2ccccc2)c(=O)oc1/C=C/Nc1ccc(Oc2ccccc2)cc1	23µM*	7%	-25%	18	2%
COc1cc(OC)cc(C(=O)NCCCCNC(=O)c2cc(OC)cc(OC)c2)c1	-19%	0%	2%	x	1%
O=C(N1CCOCC1)C1(S(=O)(=O)c2ccccc2)CC=CC1	-10%	9%	-19%	12	7%
O=S(=O)(Nc1ccccc1C(F)(F)F)c1ccc(N2CCCCS2(=O)=O)cc1	-17%	x	-21%	x	x
Cc1nc(C)c(-c2ccc(SCC(=O)Nc3ccc(F)cc3F)nn2)s1	u	-1%	u	0	-1%
Cc1ccc(CN2CCN(C(=O)CCC(=O)Nc3nnc(C(C)C)s3)CC2)c(C)c1	u	-22%	u	-86*	-16%
O=C1C(=O)c2cccnc2-c2ncccc21	0.0052µM*	1µM*	0.033µM*	-108*	0.58µM*
O=c1oc2c(CN3CCN(CCO)CC3)c(O)ccc2cc1-c1ccccn1	0%	-2%	-9%	97	6%
CCc1ccccc1-n1c(SCC(=O)Nc2ccc(C)cc2)nc2n[nH]c(C)c2c1=N	5.2µM*	x	7.3µM*	x	x
CC1=Nc2ccccc2N=C(NC(=O)CSC(=S)N2CCCCC2)C1c1ccccc1 (configuration not stated)	u	0%	-20%	-16	-1%
COCCN(C(=S)Nc1ccc(C)c(C)c1)C(C)c1ccco1 (configuration not stated)	u	0%	u	8	7%
Cc1ccc2sc(N(CCCN(C)C)C(=O)CN3C(=O)c4ccccc4C3=O)nc2c1C	21µM*	16µM*	21µM*	u	u
O=C(Nc1nc2ccccc2[nH]1)c1ccc(Cl)c([N+](=O)[O-])c1	u	-5%	u	-1	3%

Screening results (PubChem)
